# Data published in PubChem BioAssay (NCATS).
# Records with an inconclusive call do not appear. Entries that show only a call come without a potency. The source made the active and inactive calls. Unless noted, the call rests on the fitted dose curve; in most records, active means well fitted curve in the direction sought with a large enough effect; inconclusive means small, poorly fitted or top-dose-only effect, or another doubt; inactive means no such curve, though single readings can be large; an effect the other way counts as inactive or inconclusive.
# Assays:
# [1] = qHTS profiling for inhibitors of Plasmodium falciparum proliferation (AID 504749); further: nearly all actives have a fitted effect of over 60% in size; further: potency means the concentration at half of the fitted maximal effect; details: P. falciparum in erythrocytes, SYBR Green DNA, 72 h
# Method in brief: (§1)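 Parasite proliferation within erythrocytes, 72 h exposure. Endpoint: SYBR Green I fluorescence after overnight lysis at room temperature. Controls: 0.29 uM artemisinin, DMSO.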
# 3D7 = assay: as above; details: P. falciparum in erythrocytes, SYBR Green DNA, 72 h; series mostly up to 28.7 µM
# Method in brief: as §1
# 7G8 = assay: as above; details: P. falciparum in erythrocytes, SYBR Green DNA, 72 h; series mostly up to 28.7 µM
# Method in brief: as §1
# AA1029 = assay: as above; details: P. falciparum in erythrocytes, SYBR Green DNA, 72 h; series mostly up to 28.7 µM
# Method in brief: as §1
# AS120 = assay: as above; details: P. falciparum in erythrocytes, SYBR Green DNA, 72 h; series mostly up to 28.7 µM
# Method in brief: as §1
# ATS189 = assay: as above; details: P. falciparum in erythrocytes, SYBR Green DNA, 72 h; series mostly up to 28.7 µM
# Method in brief: as §1
# ATS95 = assay: as above; details: P. falciparum in erythrocytes, SYBR Green DNA, 72 h; series mostly up to 28.7 µM
# Method in brief: as §1
# C2A = assay: as above; details: P. falciparum in erythrocytes, SYBR Green DNA, 72 h; series mostly up to 28.7 µM
# Method in brief: as §1
# CP185 = assay: as above; details: P. falciparum in erythrocytes, SYBR Green DNA, 72 h; series mostly up to 28.7 µM
# Method in brief: as §1
# CP191 = assay: as above; details: P. falciparum in erythrocytes, SYBR Green DNA, 72 h; series mostly up to 28.7 µM
# Method in brief: as §1
# [2] = KB-3-1 P-gp reporter qHTS against the NCATS DSHEA and TCM libraries (AID 1919975); details: KB-3-1 parental cells, CellTiter-Glo luminescence viability, 72 h; series mostly up to 26.1 µM
# Method in brief: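 72 h exposure of KB-3-1 cells (DMEM, 10% FBS) to DSHEA/TCM samples, concentration-response; cell viability measured as CellTiter-Glo luminescence after 30 min at room temperature.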
# [3] = target: Cytochrome P450 1A2 (Homo sapiens) (UniProt P05177); assay: qHTS for inhibitors of CYPIA2 against the NCATS DSHEA and TCM libraries (AID 1919976); details: recombinant CYP1A2 enzyme activity, luminescence; series mostly up to 37 µM;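 further: light from luciferin formed by CYP1A2 from a pro-luciferin substrate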
# Sequence of Cytochrome P450 1A2 (Homo sapiens) (P05177 whole entry, looked up): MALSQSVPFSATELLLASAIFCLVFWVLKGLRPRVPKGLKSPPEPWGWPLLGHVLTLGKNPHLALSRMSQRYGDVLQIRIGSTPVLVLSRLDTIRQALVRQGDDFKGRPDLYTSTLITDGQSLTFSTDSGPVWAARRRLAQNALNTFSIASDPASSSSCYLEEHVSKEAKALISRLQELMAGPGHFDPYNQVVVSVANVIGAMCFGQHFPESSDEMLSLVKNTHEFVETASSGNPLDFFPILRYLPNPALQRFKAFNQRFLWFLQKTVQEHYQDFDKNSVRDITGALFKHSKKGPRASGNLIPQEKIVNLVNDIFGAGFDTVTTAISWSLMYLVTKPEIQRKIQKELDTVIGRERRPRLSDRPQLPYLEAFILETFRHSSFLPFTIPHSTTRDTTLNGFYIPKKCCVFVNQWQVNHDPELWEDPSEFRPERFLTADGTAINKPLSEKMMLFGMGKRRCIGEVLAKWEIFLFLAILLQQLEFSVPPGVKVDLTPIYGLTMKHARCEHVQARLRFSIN
# Method in brief: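 CYP1A2 + luciferin substrate, 100 mM KPO4-type buffer; cmpd 15 min RT; 1x NADPH regen, 30-45 min RT dark; detection reagent 30 min RT; luminescence. Minus-enzyme wells as background; furafylline intraplate control.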
# [4] = qHTS Counterscreen for compound interference against the NCATS DSHEA and TCM libraries (AID 1919978); details: firefly luciferase detection reagent interference, luminescence
# Method in brief: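 Read-out is luminescence after 30 min at RT with luciferin detection reagent. Before that, compounds (19.5 nM to 39.8 uM final) sat 15 min at RT with 1 uM D-luciferin or 100 mM potassium phosphate buffer. PTC124 served as intraplate control.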
# [5] = target: Nuclear receptor subfamily 1 group I member 2 (Homo sapiens) (UniProt O75469); assay: Dual reporter qHTS for agonist of Pregnane X Receptor (hPXR) against the NCATS DSHEA and TCM libraries: Luminescence readout (AID 1920059); details: hPXR dual reporter cells, luciferase luminescence agonist; series mostly up to 40 µM
# Sequence of Nuclear receptor subfamily 1 group I member 2 (Homo sapiens) (O75469 whole entry, looked up): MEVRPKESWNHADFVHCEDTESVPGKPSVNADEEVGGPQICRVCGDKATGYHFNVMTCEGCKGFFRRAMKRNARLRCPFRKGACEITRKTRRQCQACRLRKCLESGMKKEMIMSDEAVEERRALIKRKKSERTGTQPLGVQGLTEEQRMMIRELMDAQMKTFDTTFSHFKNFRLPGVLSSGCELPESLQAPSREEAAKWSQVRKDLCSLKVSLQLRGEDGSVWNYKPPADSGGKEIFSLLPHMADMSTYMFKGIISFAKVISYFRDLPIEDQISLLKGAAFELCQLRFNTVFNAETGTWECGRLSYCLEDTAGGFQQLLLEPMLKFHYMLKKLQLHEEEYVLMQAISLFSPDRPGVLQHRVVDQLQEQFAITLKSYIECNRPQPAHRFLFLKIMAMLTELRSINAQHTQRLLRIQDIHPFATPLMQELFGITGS
# Method in brief: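 hPXR-LucHepG2 cells in phenol red-free DMEM with 5% charcoal-stripped FBS, 2000 cells/well, attached 5 h, then exposed 24 h at 37C to compounds; rifampicin as positive agonist control (2.8 nM–92 uM). Luciferase luminescence read.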
# [6] = target: Nuclear receptor subfamily 1 group I member 2 (Homo sapiens) (UniProt O75469); assay: Dual reporter qHTS for antagonist of Pregnane X Receptor (hPXR) against the NCATS DSHEA and TCM libraries: Luminescence Readout (AID 1920060); details: hPXR dual reporter cells, luciferase luminescence, antagonist mode; series mostly up to 40 µM;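 further: HepG2 cells carrying hPXR luciferase reporter stimulated with rifampicin at 2 µM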
# Method in brief: (§2)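 HepG2 hPXR-Luc, 2000 cells/well, charcoal-stripped FBS medium; 5 h attach; RIF 2 uM final; 24 h 37C/5% CO2; CellTiter-Fluor 1 h, fluor 405/540; ONE-Glo 30 min RT, lum.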
# [7] = Dual reporter qHTS for antagonist of Pregnane X Receptor (hPXR) against the NCATS DSHEA and TCM libraries: Fluorescence Readout (AID 1920061); details: PXR dual reporter cells, antagonist mode; series mostly up to 40 µM
# Method in brief: as §2
# CP192 = assay: qHTS profiling for inhibitors of Plasmodium falciparum proliferation (AID 504749); further: nearly all actives have a fitted effect of over 60% in size; further: potency means the concentration at half of the fitted maximal effect; details: P. falciparum in erythrocytes, SYBR Green DNA, 72 h; series mostly up to 28.7 µM
# Method in brief: as §1
# CP194 = assay: as above; details: P. falciparum in erythrocytes, SYBR Green DNA, 72 h; series mostly up to 28.7 µM
# Method in brief: as §1
# [8] = Dual reporter qHTS for agonist of Pregnane X Receptor (hPXR) against the NCATS DSHEA and TCM libraries: Fluorescence readout (AID 1920058); details: PXR dual reporter cells; series mostly up to 40 µM
# Method in brief: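 HepG2 hPXR-Luc, 2000 cells/well, 5 h attach; cpds ~24 h, 37 °C/5% CO2; CellTiter-Fluor 1 h; fluor. Ex/Em 405/540 nm = viability.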
# [9] = qHTS drug screen for cell cycle checkpoint inhibitors in PARPi-resistant BRCA-mutant ovarian cancer cell lines. (AID 1963452; calls by dose curve); details: PEO1/OlaR viability, CellTiter-Glo luminescence, 96 h, stronger effect = lower value
# Method in brief: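 PEO1, PEO4 and PEO1/OlaR ovarian cancer cells, 600 per well, exposed 96 h at 37C to a dilution series. Viability read by CellTiter-Glo luminescence, normalized to DMSO and empty wells; activity summarized as Z-AUC.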
# [10] = at 28.7 µM (top of the series), parasite line A
# [11] = at 28.7 µM (top of the series), parasite line B
smiles,measurement,setting,value
CCOC(=O)c1c[nH]c2cc(OCC(C)C)c(OCC(C)C)cc2c1=O,Potency,[1]; parasite line A,39.8 nM (active)
same,Potency,[1]; parasite line B,56.2 nM (active)
same,Potency,3D7,126 nM (active)
same,Potency,7G8,70.8 nM (active)
same,Potency,AA1029,79.4 nM (active)
same,Potency,AS120,44.7 nM (active)
same,Potency,ATS189,63.1 nM (active)
same,Potency,ATS95,89.1 nM (active)
same,Potency,C2A,199 nM (active)
same,Potency,CP185,100 nM (active)
same,Potency,CP191,50.1 nM (active)
CCCCC/C=C\C/C=C\C/C=C\CCCCC(=O)O,"activity change, negative = inhibition",[2],-0.723% [at 3.26 µM] (inactive)
same,"activity change, negative = inhibition",[3],7.42% [at 4.62 µM] (inactive)
same,max response,[4],-1.8% (inactive)
same,activation,[5],-11.8% [at 5 µM] (inactive)
same,"activity change, negative = inhibition",[6],-11% [at 5 µM] (inactive)
same,"activity change, negative = inhibition",[7],4.34% [at 5 µM] (inactive)
same,"activity, negative = inhibition",[1]; [10],-2.11% (inactive)
same,"activity, negative = inhibition",[1]; [11],-8.25% (inactive)
same,Potency,3D7,inactive
same,Potency,AA1029,inactive
same,Potency,AS120,inactive
same,Potency,ATS189,inactive
same,Potency,ATS95,inactive
same,Potency,C2A,inactive
same,Potency,CP185,inactive
same,Potency,CP191,inactive
same,Potency,CP192,inactive
same,Potency,CP194,inactive
OCCOCCOCCO,"activity, negative = inhibition",[1]; [10],16.8% (inactive)
same,"activity, negative = inhibition",[1]; [11],11.6% (inactive)
same,Potency,3D7,inactive
same,Potency,7G8,inactive
same,Potency,AA1029,inactive
same,Potency,AS120,inactive
same,Potency,ATS189,inactive
same,Potency,ATS95,inactive
same,Potency,C2A,inactive
same,Potency,CP185,inactive
same,Potency,CP191,inactive
Cc1ncc(C[n+]2csc(CCO)c2C)c(N)n1,outcome,[2],inactive
same,max response,[4],-0.256% (inactive)
same,outcome,[8],inactive
same,Potency,[5],inactive
same,outcome,[7],inactive
same,"activity, negative = inhibition","[1]; at 12.8 µM (top of the series), parasite line A",5.7% (inactive)
same,"activity, negative = inhibition","[1]; at 12.8 µM (top of the series), parasite line B",7.59% (inactive)
same,Potency,3D7,inactive
same,Potency,7G8,inactive
same,Potency,AA1029,inactive
same,Potency,AS120,inactive
same,Potency,ATS189,inactive
same,Potency,ATS95,inactive
same,Potency,C2A,inactive
same,Potency,CP185,inactive
same,Potency,CP191,inactive
same,Potency,CP192,inactive
same,Potency,CP194,inactive
CC/C=C\C/C=C\C/C=C\C/C=C\C/C=C\C/C=C\CCC(=O)O,outcome,[2],inactive
same,Potency,[3],inactive
same,max response,[4],-0.949% (inactive)
same,outcome,[8],inactive
same,Potency,[5],inactive
same,outcome,[6],inactive
same,outcome,[7],inactive
same,"activity, negative = inhibition",[1]; [10],-24.9% (inactive)
same,"activity, negative = inhibition",[1]; [11],-13.6% (inactive)
same,Potency,3D7,inactive
same,Potency,7G8,12600 nM (active)
same,Potency,AA1029,inactive
same,Potency,AS120,inactive
same,Potency,ATS189,inactive
same,Potency,ATS95,inactive
same,Potency,C2A,inactive
same,Potency,CP185,inactive
same,Potency,CP191,inactive
same,Potency,CP192,inactive
same,Potency,CP194,inactive
CC(C)Cc1ccc([C@@H](C)C(=O)NS(C)(=O)=O)cc1,Z-AUC,[9],1.32 (inactive)
same,Z-AUC,[9]; measured here: PEO1 parental Z-AUC,0.781
same,Z-AUC,[9]; measured here: PEO4 Z-AUC,0.752
same,"activity, negative = inhibition",[1]; [10],3.44% (inactive)
same,"activity, negative = inhibition",[1]; [11],-5.62% (inactive)
same,Potency,3D7,inactive
same,Potency,7G8,inactive
same,Potency,AA1029,inactive
same,Potency,AS120,inactive
same,Potency,ATS189,inactive
same,Potency,ATS95,inactive
same,Potency,C2A,inactive
same,Potency,CP185,inactive
same,Potency,CP191,inactive
same,Potency,CP192,inactive
same,Potency,CP194,inactive
